According to article PMC9838217, “Structure of SALL4 zinc finger domain reveals link between AT-rich DNA binding and Okihiro syndrome”:

Molecular target: T1, SALL4 ZFC4 G921D (HT-SELEX) (Mus musculus, UniProt Q8BX22 870-940, G921D)
T1 sequence: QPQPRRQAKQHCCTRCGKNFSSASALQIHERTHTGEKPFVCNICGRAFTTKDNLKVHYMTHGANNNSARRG
Test: HT-SELEX; high values mean tight binding
Conditions: protein: recombinant; vector His6-GST; dsDNA, one strand shown
In short: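 In triplicate selections of up to 6 cycles, purified recombinant mouse SALL4 zinc finger cluster 4 (residues 870–940, 1 µg) was incubated 10 min at room temperature with library DNA (1.5 µg, then 200 ng) in 100 µl of 10 mM Tris–HCl pH 7.5, 50 mM NaCl, poly(dI-dC) and DTT, and complexes were captured on Ni2+ beads, washed and PCR-amplified. Sequencing was done on MiSeq with scanning for 6-mers. The binding signal is each canonical k-mer's read fraction, reported as fold change against the initial random library.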

Row | Sequence | binding signal [fold-change vs cycle 0]
1 | ATGCCC | 0.475 ± 0.0568
2 | CCTGCG | 0.246 ± 0.0829
3 | ATCGCC | 0.401 ± 0.088
4 | AACGCC | 0.377 ± 0.0751
5 | CGTGCA | 0.417 ± 0.0517
6 | GCGGCA | 0.158 ± 0.0724
7 | ACGTGC | 0.439 ± 0.0607
8 | ACGCGT | 0.366 ± 0.0637
9 | CCTGCC | 0.294 ± 0.0738
10 | CCGCGA | 0.221 ± 0.0689
11 | GGCCGA | 0.196 ± 0.0603
12 | GCGAGA | 0.472 ± 0.0669
13 | AGTGCG | 0.407 ± 0.068
14 | AGAGGC | 0.484 ± 0.0611
15 | GAGGCC | 0.286 ± 0.0765
16 | GGAATA | 1.35 ± 0.0751
17 | CGCATC | 0.441 ± 0.0726
18 | GACGGC | 0.211 ± 0.0714
19 | CCCCCG | 0.239 ± 0.0586
20 | AACGCG | 0.329 ± 0.0589

Row | Sequence | binding signal [fold-change vs cycle 0]
21 | ACAGCG | 0.381 ± 0.0624
22 | ACGAAT | 1.24 ± 0.0791
23 | GAACTA | 1.37 ± 0.112
24 | AAGCCC | 0.475 ± 0.062
25 | GGCCAC | 0.253 ± 0.0792
26 | ACCGGG | 0.357 ± 0.0693
27 | CTGCAC | 0.47 ± 0.0692
28 | ACTGGC | 0.448 ± 0.0505
29 | CAATAG | 1.31 ± 0.0578
30 | TCCGCA | 0.408 ± 0.0556
31 | CAGCCA | 0.442 ± 0.0984
32 | GGCTGA | 0.483 ± 0.072
33 | CCCTCG | 0.388 ± 0.0906
34 | CGCCCG | 0.128 ± 0.0586
35 | AGCGGC | 0.177 ± 0.0591
36 | ACGGCT | 0.399 ± 0.0636
37 | CCACGC | 0.248 ± 0.0561
38 | CGGGGA | 0.347 ± 0.093
39 | CGCGTC | 0.207 ± 0.0615
40 | CACCCG | 0.342 ± 0.0506
